Only a sample is shown.
aSyn UTR act: Activators via SNCA 5'UTR binding, MLPCN; actives 7.1% (n = 300,000); alpha-synuclein 5'UTR reporter, activators screen; AID 1814; activity score, % (tested at 7.5 µM), hits read low; in the data active means activity score below about -60%
The depositor's hits bear a star.

SMILES	aSyn UTR act
O=C(NCC1CCCN(C(=O)c2cscn2)C1)c1ccccc1Cl (stereo not given)	-78*
Cc1ccc(Nc2nc(-c3ccc(F)cc3)cs2)nc1	-175*
Cc1c(C(=O)NCc2ccoc2)oc2ccc3c(c12)C(=O)CC(C)(C)O3	-464*
CC(C)(C)NC(=O)Nc1ccc2nccnc2c1	-96*
O=C1c2ccccc2C(=O)N1CCOc1ccccc1Cl	-105*
CCCC(O)(CCC)C(=O)NN(C(=O)CCl)c1ccccc1	-69*
CCCCn1cnc2c(oc3ccccc32)c1=O	-121*
COc1ccc(C)c2sc(N(CCCN(C)C)C(=O)c3ccc4c(c3)OCCO4)nc12	-97*
COc1ccc(/C=N/Nc2nc(Nc3ccccc3)nc(N3CCCCC3)n2)cc1OC	-111*
Cc1ccc(-c2ccc(S(=O)(=O)N3CC(C)OC(C)C3)cc2)cc1 (stereo not given)	-78*
CC1CCCN(c2ncnc3c2cnn3-c2ccc(Cl)cc2)C1 (stereo not given)	98
O=C(NNC(=O)c1cccnc1SCc1cccc([N+](=O)[O-])c1)c1ccccn1	103
CC(=O)c1ccc(OCc2cc(C(=O)NC(C)c3cnn(C)c3)no2)cc1 (stereo not given)	-87*
COc1cccc(NC(=O)CNC(=O)c2ccccc2)c1	-66*
C/C(=N\NC(=O)COc1ccccc1-c1ccccc1)c1ccccn1	114
CC(C)(C)c1ccc(C(=O)Nc2ccccc2Cl)cc1	-88*
CC(=O)Nc1ccc2oc(-c3cc(F)c(F)cc3Cl)nc2c1	61
O=C(O)c1ccc(N/N=C/c2cn(Cc3ccccc3F)c3ccccc23)cc1	-65*
Cc1ccc(-n2nc3c(N4CCC(C(=O)NCCc5ccccc5C)CC4)nnc(C)c3c2C)cc1	72
CNC(=O)c1ccc(Nc2nc(-c3ccccc3)nc3ccccc23)cc1	-90*
COC(=O)c1sccc1N/N=C/c1cccc(Oc2ccccc2)c1	-64*
O=C(Nc1ccc2oc(-c3ccccc3)nc2c1)C1CCCO1 (stereo not given)	-162*
COc1ccccc1NC(=O)Nc1ccc(F)c(F)c1	-66*
Cc1cc(-n2c(C)cc(C(=O)CCl)c2C)no1	119
CC(C)c1ccc(NC(=O)c2snc3ccc(Cl)cc23)cc1	-369*
SMILES	aSyn UTR act
Cc1c(C(=O)Nc2ccccn2)oc2ccccc12	-259*
Cc1ccc(Nc2nc(CSc3n[nH]c(N)n3)cs2)cc1	-108*
Cc1c(C(=O)N(C)c2ccc(Cl)cc2)cnn1-c1ccccc1	-64*
COc1ccccc1C(=O)NC(=Nc1nc2ccccc2o1)NC(=O)c1ccccc1OC	-92*
O=C(COc1ccc(F)cc1)N1CCC(c2ccccc2)C1 (stereo not given)	-134*
COc1cc(/C=N/Nc2ccc(C(F)(F)F)cn2)ccc1O	-147*
CN(C)c1ccc(C(=O)c2ccc(N(C)C)c(N)c2)cc1N	-74*
Cn1c(NCc2c[nH]c3ccccc23)nc2ccccc21	-98*
COc1cccc(NC(=O)n2nc(N)cc2-c2ccc(Cl)cc2)c1	-69*
Cc1ccc(-c2nnc(COC(=O)c3cccs3)o2)cc1	-64*
Cc1cc(C)c2nc(SCC(=O)N3CC(=O)Nc4ccccc43)c(C#N)cc2c1	67
COc1ccc(C(=O)N/N=C(/C)c2cccc(NC(=O)c3ccccc3F)c2)cc1	-79*
Cn1c(SCc2ccc(F)cc2)nnc1-c1cnccn1	-85*
Cc1ccc(-n2ncc(C(=O)Nc3cc(Cl)cc(Cl)c3)c2C2CCNCC2)cc1C	93
Cc1cnn(C(=S)NCCc2ccccc2)c1	-136*
COc1ccc(N2C(=O)C(=O)/C(=C(/O)c3ccc(C)cc3)C2c2cccnc2)cc1 (stereo not given)	-62*
CCN1C(=Nc2ccc(Cl)cc2)SC/C1=C\C(=O)OC	-81*
COc1ccccc1CCNC(=O)C(=O)c1cn(CC(=O)N2CCOCC2)c2ccccc12	-106*
CCC(C(=O)Nc1ccc2c(c1)OCCO2)n1nnc2ccccc2c1=O (stereo not given)	-133*
COc1ccc(C(=O)Nc2cccc([N+](=O)[O-])c2)cc1Br	-85*
c1ccc(Cn2c(Sc3nnnn3-c3ccccc3)nnc2-c2ccccc2)cc1	-74*
O=C(Cc1ccccc1)Nc1nnc(-c2cccs2)s1	-142*
N/C(Cc1cccs1)=N\OC(=O)COc1ccccc1Cl	-174*
c1ccc(Nc2nnc(-c3cccc4ccccc34)o2)cc1	-93*
COc1ccccc1NC(CC(=O)c1ccccc1)C(=O)OCC(=O)c1ccc(C)c(C)c1 (stereo not given)	-127*
SMILES	aSyn UTR act
c1csc(-c2noc(CN3CCc4sccc4C3)n2)c1	-69*
Cc1ccccc1-c1cc(-c2ccccc2O)on1	-216*
O=C(CNc1ccccc1)Nc1ccc(F)cc1	-118*
O=C(c1ccccc1)c1cc2cc(Cl)ccc2[nH]1	-169*
Cc1ccc(NCC(=O)Nc2ccc(Br)cc2)cc1C	-126*
O=c1[nH]cnc(O)c1N=Nc1ccccc1	-71*
CN(C)CCCN(C(=O)c1ccc2c(c1)CCCC2)c1nc2c(F)cccc2s1	-157*
O=C(NCc1nnnn1-c1ccc(F)cc1)c1ccc([N+](=O)[O-])o1	-136*
N#Cc1ccccc1NC(=O)c1ccc2c(c1)OCCO2	-94*

Source: PubChem (Broad Institute)
